Compound activity: PubChem, several laboratories
Hsp70 activator: Hsp70 transcriptional activation, primary screen | activation, % at 10 µM | AID 1203 | 200,000 compounds, 0.04% hits | HeLa Hsp70 promoter luciferase reporter, luminescence; scaled: vehicle 0, proteasome-inhibitor control 100%;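 active = activation above the mean across all tested compounds plus 3 SD, cutoff set per campaign, cut at about 5.5% in these data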;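 note: 100% = MG132 at 30 µM as the positive control and 0% = DMSO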
STAT1 act: activators of IFN-gamma induced STAT1 signaling | 200,000 compounds, 2.6% hits | activation (% of control), % at 5.5 µM | NIH 3T3 STAT1-luciferase reporter, luminescence; 100% = IFN-gamma alone, no compound;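 active = activation above the screen-wide mean activation plus 3 SD, cut at about 130% in these data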;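 note: raw ratio to IFN-gamma control signal so 100% means no change and 0% no light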
APP 5UTR inh: APP translation inhibition. SH-SY5Y APP 5'UTR-luciferase reporter, luminescence. AID 1285. inhibition, % at 2 µM. 190,000 compounds, 0.82% hits;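 active = inhibition above a set limit, derived from the sample mean plus 3 SD, cut at about 45% in these data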
NF-kB expr up: compounds increasing NF-kB expression in human neuronal cells | NF-kB reporter expression; hits give high values | fold change at 12.5 µM | 190,000 compounds, 1.6% hits | AID 1239; in the data active = fold change above about 3.3
APP 5'UTR act: activates APP 5'UTR luciferase reporter | SH-SY5Y APP 5'UTR luciferase reporter, luminescence; zero percent = DMSO vehicle wells | activation, % at 2 µM | 190,000 compounds, 1% hits;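 active = activation above a set limit, based on mean plus 3 SD of controls, cut at about 140% in these data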
Wee1 degr inh: blocks degradation of human Wee1 kinase. reporter increase, % at 5 µM. 220,000 compounds, 1.2% hits. HeLa Luc-Wee1K328M stability, luciferase luminescence; 100% = proteasome inhibitor MG132 effect;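 active = activation above the mean of all tested compounds plus 3 SD, set per screening run, cut at about 8.8% in these data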;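 note: cells exposed to compound for 20 h before luminescence read; 0% = DMSO alone and 100% = MG132 at 30 µM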
Target sequence (P30291 whole entry K328M): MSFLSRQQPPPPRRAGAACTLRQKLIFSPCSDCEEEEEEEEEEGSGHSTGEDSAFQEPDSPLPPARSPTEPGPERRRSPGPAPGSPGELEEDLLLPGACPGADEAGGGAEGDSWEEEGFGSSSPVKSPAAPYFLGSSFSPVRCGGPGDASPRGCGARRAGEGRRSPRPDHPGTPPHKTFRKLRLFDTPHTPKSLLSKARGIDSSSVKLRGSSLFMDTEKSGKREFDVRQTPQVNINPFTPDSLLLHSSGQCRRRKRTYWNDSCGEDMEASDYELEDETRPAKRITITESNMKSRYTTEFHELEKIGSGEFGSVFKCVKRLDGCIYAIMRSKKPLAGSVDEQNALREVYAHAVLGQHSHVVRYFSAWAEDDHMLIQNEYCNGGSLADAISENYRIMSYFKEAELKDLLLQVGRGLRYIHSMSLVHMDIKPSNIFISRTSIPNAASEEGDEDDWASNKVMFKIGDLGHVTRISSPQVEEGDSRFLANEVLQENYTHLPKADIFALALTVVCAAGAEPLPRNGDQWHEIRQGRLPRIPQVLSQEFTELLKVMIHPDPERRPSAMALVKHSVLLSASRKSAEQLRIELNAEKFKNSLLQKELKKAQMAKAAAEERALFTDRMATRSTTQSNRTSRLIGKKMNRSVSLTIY
Starred values were filed as active, the others as inactive; x = no result given. Sampled rows, rich in hits. Any-hit rate of the full collection: about 4.8%.

SMILES	Hsp70 activator	STAT1 act	APP 5UTR inh	NF-kB expr up	APP 5'UTR act	Wee1 degr inh
CCOc1ccc(C(=O)CN2CCN(S(=O)(=O)c3ccc(Br)cc3)CC2)cc1	-0.1	90.7	-5.2	1	5.2	-1.3
COc1ccc(Oc2nccc(-c3ccccc3)c2C#N)cc1	-0.1	129.1*	-56.4	2.06	56.4	-4.5
CCc1ccc(NC(=S)NC(=O)CC(C)C)cc1	0.0	128.9*	-60.9	2.19	60.9	-0.6
Cc1ccc(-n2c(C)cc(C(=O)OCC(=O)N(CC(C)C)C3CCS(=O)(=O)C3)c2C)cc1 (configuration not stated)	0.7	101.3	14.3	0.8	-14.3	15.9*
c1ccc(-c2cn3c(n2)CCC3)cc1	-0.3	124.6	14.1	1.07	-14.1	-0.3
CCCCN=C1NN=C(c2ccc3c(c2)OCCO3)CS1	-0.6	80.5	-80.2	2.9	80.2	1.7
CC(C)c1ccc(C2CC(c3ccc(Br)cc3)=NN2C(N)=S)cc1 (configuration not stated)	-0.4	104.9	-65.3	1.41	65.3	-4.4
COc1ccc2c(c1OC)C(=O)N(c1nccs1)C2	0.0	131.6*	-46.1	1.54	46.1	1.0
O=C(CSc1nnc(-c2ccc(F)cc2)o1)NC1CCCCC1	-0.1	107.3	-19.6	1.17	19.6	10.4*
CCc1cc(C(=O)Nc2ccc(C)cc2Br)cs1	-0.5	136.6*	-125.8	5.83*	125.8	2.2
c1ccc(-c2cc3c(ccc4nonc43)nn2)cc1	-0.2	104.0	-0.1	1.68	0.1	-0.3
Cc1cc(C(=O)CN2C(=O)NC3(CCCCC3)C2=O)c(C)n1Cc1ccc2c(c1)OCO2	0.5	119.7	-15.8	1.55	15.8	9.2*
CCn1c(SCc2ccc(Cl)cc2)nnc1-c1ccccc1	-0.1	102.7	-8.2	1.11	8.2	-1.2
CNC(=S)N/N=C/c1cccc(OCc2ccccc2F)c1	-0.1	132.2*	-34.4	1.59	34.4	-4.1
CCOC(=O)c1c(C)[nH]c(C(=O)CSc2nccc(C)n2)c1C	0.1	132.2*	-79.8	2.23	79.8	4.7
Cc1ccc2c(Cl)c(C(=O)NCC3CCCO3)sc2c1 (configuration not stated)	0.3	132.0*	-122.4	3.9*	122.4	1.1
Cc1nn(-c2ccc(F)cc2)c(Cl)c1/C=N/NC(=O)c1cccs1	0.0	141.9*	-35.3	1.22	35.2	-0.3
Cc1cccc(NC(=O)C(=O)NCC2CCCO2)c1 (configuration not stated)	0.6	136.0*	-53.8	1.84	53.8	8.8*
CC(C)CNC(=O)COC(=O)c1cncc(Br)c1	-0.1	103.4	-0.2	0.95	0.2	1.1
CN(C)c1ccc(P(=O)(OC2CCCCC2)C(O)c2ccccn2)cc1 (configuration not stated)	x	x	x	x	x	-4.1
COC(=O)c1ccc(S(=O)(=O)N2CCCN(Cc3ccc(F)cc3)CC2)n1C	x	x	x	x	x	-0.4
O=C(N[C@@H](c1ccccc1)[C@@H]1C[C@H]1C(=O)O)OCc1ccccc1	0.3	90.2	-4.3	1.12	4.2	-3.0
CN(C)c1ccc(-c2nc3ccccn3c2/N=C/c2ccc(Br)cc2)cc1	1.0	134.2*	-158.3	1.79	158.3*	0.7
Cc1ccc2c(Cl)c(C(=O)NCCc3ccccc3)sc2c1	0.3	136.0*	-110.9	2.72	110.9	2.3
Cc1ccc(N/N=C(\C#N)C(=N)N2CCCCCC2)cc1	-0.1	136.2*	-167.9	5.88*	167.9*	0.2
SMILES	Hsp70 activator	STAT1 act	APP 5UTR inh	NF-kB expr up	APP 5'UTR act	Wee1 degr inh
O=C(CC(Nc1ccc(F)cc1)C(=O)O)c1ccccc1 (configuration not stated)	0.6	148.2*	-88.6	5.71*	88.6	0.2
Cc1ccccc1C(=O)NCCSc1ccccc1	0.4	129.3*	-92.0	3.63*	92.0	1.9
CCc1ccc2oc(-c3cc(N)ccc3Cl)nc2c1	-0.3	131.3*	-160.0	2	160.0*	1.8
CC(=O)n1c(Cl)c(NC(=O)CCl)c2ccccc21	-0.4	95.9	74.9*	1.05	-74.9	0.8
Cc1cc(C)c(C(=O)CSc2nnc(N)s2)cc1C	x	x	x	x	x	-0.1
CC(C)(C)C(=O)Cn1ncc(Br)c(Br)c1=O	-0.3	94.6	93.7*	0.33	-93.7	-0.1
Oc1ccc(-c2nc3ccc4ccccc4c3c3c2CCC3)cc1O	-0.2	110.7	1.1	2.04	-1.1	9.5*
C/C(O)=C(/N=O)C(=O)Nc1ccccc1	0.1	111.1	-10.8	1.08	10.8	-2.6
CC1CCN(C(=S)Nc2cccc(S(=O)(=O)N(C)C)c2)CC1	-0.1	98.9	0.6	1.03	-0.6	0.1
N/C(=N\OC(=O)Cc1ccc(-c2ccccc2)cc1)c1ccncc1	-0.3	102.4	-11.7	0.92	11.7	3.5
CCCC1c2ccsc2CCN1C(=S)NC (configuration not stated)	x	x	x	x	x	0.2
O=C(COc1ccc2c(c1)CCC2)N1CCN(c2ccccc2F)CC1	-0.5	96.8	6.0	1.19	-6.0	10.1*
COc1ccc(-n2c(C)cc(C(=O)CN3C(=O)c4ccccc4C3=O)c2C)cc1	-0.4	134.2*	4.9	1.14	-4.9	0.6
C=CCNC(=O)CC1C(=O)NCCN1Cc1ccc(-c2ccccc2)cc1 (configuration not stated)	-0.2	97.3	-1.5	1.15	1.5	10.8*
O=C(/C=C/c1ccc2c(c1)OCO2)Nc1nc2ccccc2s1	-0.2	146.2*	-156.3	1.14	156.3*	-1.3
Cc1cc(C(=O)CN2C(=O)c3ccccc3C2=O)c(C)n1C1CC1	-0.3	119.8	-19.4	1.18	19.4	2.7
COc1ccc(-n2ncc3c(=O)n(CC(=O)N4c5ccccc5CC4C)cnc32)cc1 (configuration not stated)	-0.4	93.4	-14.0	1.07	14.0	-2.0
C/C(=N\NC(=O)CN(c1ccc(C)cc1)S(C)(=O)=O)c1cccs1	-0.5	96.4	4.4	1.03	-4.4	-1.2
CC(=O)Nc1c([N+](=O)[O-])cc(C)c(Cl)c1[N+](=O)[O-]	-0.3	102.7	4.8	1.15	-4.8	0.9
CCOCCCNC(=S)N1C2CCC1CC(NC(=O)Nc1ccc(C(=O)OCC)cc1)C2 (configuration not stated)	0.3	93.3	15.2	1.09	-15.2	2.9
COc1ccc(-c2nc3c4ccccc4ccn3c2C=O)cc1	-0.3	95.8	-13.9	1.2	13.9	-0.3
CC(C)(C)C(=O)Nc1ccc2oc(-c3cc(F)c(F)cc3Cl)nc2c1	-0.1	141.7*	-111.6	4.26*	111.6	0.5
CCC(=O)OCCNc1cc(Sc2nc3ccccc3[nH]2)c2nonc2c1[N+](=O)[O-]	-0.3	107.5	70.2*	0.17	-70.2	-0.3
COc1ccc(-c2nnc(SCC(=O)Nc3ncc(C)s3)n2-c2ccccc2)cc1OC	-0.1	90.6	-4.0	1.77	4.0	9.9*
CC(=O)Nc1ccc(S(=O)(=O)N(C)c2ccccc2)cc1	0.1	99.1	-11.4	1	11.4	-4.0
O=C(CSc1nnnn1Cc1ccccc1)Nc1ccccc1	x	x	x	x	x	9.3*
Cc1occc1-c1nnc(SCC(=O)NC2CCCC2)n1-c1ccccc1	-0.2	104.7	-0.3	1.13	0.3	1.5
Cc1ccc(N/N=C(\C#N)C(=N)N2CCOCC2)cc1	-0.3	137.0*	-22.1	1.9	22.1	1.1
CCN(C)Cc1c(C(=O)N2CCc3ccccc3C2)nc2ccc(Cl)cn12	-0.3	92.8	4.1	1.15	-4.1	-2.5
